The nature of assay [1]: qHTS assay to identify small molecule agonists of the peroxisome proliferator-activated receptor delta (PPARd) signaling pathway - cell viability counter screen (AID 743211). Further: nearly all actives have a fitted effect of over 55% in size. Further: potency means the concentration at half of the fitted maximal effect. The method in brief: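 PPARd-bla HEK293H cells (3000/well) were pre-incubated 5 h at 37 C, then exposed to compound for 17 h at 37 C. After 2 h with LiveBLAzer substrate, CellTiter-Glo was added to the same wells; luminescence read after 30 min at room temperature.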

Assay [2] in a line: qHTS assay to identify small molecule agonists of the vitamin D receptor (VDR) signaling pathway - cell viability counter screen (AID 743224). Further: nearly all actives have a fitted effect of over 50% in size. Further: potency means the concentration at half of the fitted maximal effect. The essentials: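 Viability is measured in the same wells as the VDR-bla reporter assay: after 16 h compound treatment and 2 h substrate loading, CellTiter-Glo is added and luminescence read 30 min later.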
Background: qHTS replaces the single test concentration by a dilution series.

The nature of assay [3]: qHTS assay to identify small molecule agonists of the NFkB signaling pathway (AID 1159509; active means well fitted curve in the direction sought with a large enough effect in the signal ratio in the repeat runs, not every such curve was filed as active; the % refers to the signal ratio; further: series mostly up to about 61 µM). The method in brief: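 NFkB-bla ME-180 cells with a beta-lactamase reporter under an NF-kB response element were plated overnight, treated with compounds in DMSO for 5 hr at 37 C, then loaded with FRET substrate for 1.5 hr at room temperature.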
Assay [4] is described as follows: qHTS assay to identify small molecule agonists of the endoplasmic reticulum stress response signaling pathway (AID 1159516; active means well fitted activation curve with a large enough effect in the signal ratio in the repeat runs, not every such curve was filed as active; the % refers to the signal ratio). The method in brief: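 Tox21 10K library screened in quantitative HTS format on ESRE-bla HeLa cells, a beta-lactamase reporter under ER stress response element control; 5 hr treatment, FRET read.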
Assay [5] can be described thus: qHTS assay to identify small molecule agonists of the endoplasmic reticulum stress response signaling pathway - cell viability counter screen (AID 1159517; calls by dose curve; further: nearly all actives have a fitted effect of over 50% in size; further: potency means the concentration at half of the fitted maximal effect). The essentials: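 Luminescence readout: CellTiter-Glo, 30 min RT, same wells as the ESRE-bla reporter read. HeLa ESRE-bla, 1,500 cells/well, o/n 37 C; cpd 5 hr 37 C/5% CO2.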
Assay [6] can be described thus: qHTS assay to identify small molecule antagonists of the retinoid-related orphan receptor gamma (ROR-gamma) signaling pathway - cell viability counter screen (AID 1159520). Further: nearly all actives have a fitted effect of over 50% in size. Further: potency means the concentration at half of the fitted maximal effect. The essentials:
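Tet-on ROR gamma CHO cells (1,000/well) were plated 4 hr, given compounds in DMSO for 2 hr at 37 C, then induced with 1 uM final doxycycline for 16 hr. Viability was read as ATP by CellTiter-Glo luminescence after 30 min.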

Assay [7] addresses Nuclear receptor ROR-gamma (Homo sapiens) (UniProt P51449). Kind of assay: qHTS assay to identify small molecule antagonists of the retinoid-related orphan receptor gamma (ROR-gamma) signaling pathway (AID 1159521; further: nearly all actives have a fitted effect of over 50% in size; further: potency means the concentration at half of the fitted maximal effect). The essentials:
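Tet-on ROR-gamma CHO cells with ROR response element-luciferase reporter; compounds added 2 hr before 1 uM doxycycline induction, then 16 hr at 37 C. Antagonism scored as decreased ONE-Glo luminescence.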

Assay [8] in a line: qHTS assay to identify small molecule agonists of the AP-1 signaling pathway - cell viability counter screen (AID 1159525; calls by dose curve; further: nearly all actives have a fitted effect of over 55% in size). The method in brief:
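ME-180 AP-1-bla, 2500 cells/well, Opti-MEM + 0.5% dialyzed FBS; overnight 37 °C; cpd 15-pt titration, 5 h 37 °C; CellTiter-Glo 30 min RT; luminescence read; normalised to TOAB and DMSO controls.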

A short description of assay [9]: qHTS assay to identify small molecule agonists of the AP-1 signaling pathway (AID 1159526; calls by dose curve).
For assay [10], the target named is Peroxisome proliferator-activated receptor delta (Homo sapiens) (UniProt Q03181). Kind of assay: qHTS assay to identify small molecule agonists of the peroxisome proliferator-activated receptor delta (PPARd) signaling pathway (AID 743212; calls by dose curve). The essentials: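 GeneBLAzer PPARd UAS-bla HEK293H cells (beta-lactamase reporter under UAS control), plated and rested 5 h at 37 C, then exposed to compounds in DMSO at 37 C; LiveBLAzer B/G FRET substrate added, 2 h room temperature, fluorescence read.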
Peroxisome proliferator-activated receptor delta (Homo sapiens), sequence (Q03181 whole entry, looked up): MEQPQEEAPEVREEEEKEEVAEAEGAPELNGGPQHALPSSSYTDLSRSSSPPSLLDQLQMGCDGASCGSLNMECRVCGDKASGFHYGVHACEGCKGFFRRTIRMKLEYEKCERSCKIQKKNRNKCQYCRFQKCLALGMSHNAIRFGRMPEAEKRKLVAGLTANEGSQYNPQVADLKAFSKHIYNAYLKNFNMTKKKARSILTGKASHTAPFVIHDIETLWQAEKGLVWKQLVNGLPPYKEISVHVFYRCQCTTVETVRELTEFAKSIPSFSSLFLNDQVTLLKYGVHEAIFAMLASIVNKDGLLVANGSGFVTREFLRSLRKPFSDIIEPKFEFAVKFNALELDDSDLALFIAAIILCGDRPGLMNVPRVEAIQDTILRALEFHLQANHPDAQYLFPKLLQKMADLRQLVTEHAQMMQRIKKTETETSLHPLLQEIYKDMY

Assay [11] shares this target. Kind of assay: qHTS assay to identify small molecule antagonists of the peroxisome proliferator-activated receptor delta (PPARd) signaling pathway (AID 743215; active means well fitted inhibition curve with a large enough effect in the signal ratio in the repeat runs, not every such curve was filed as active; the % refers to the signal ratio;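 further: cells stimulated with agonist L165041 at 300 nM final during compound exposure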; further: potency means the concentration at half of the fitted maximal effect). The essentials:
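Inhibition of L165041-driven (300 nM final) PPARd signaling is scored in HEK293H UAS-bla cells. Exposure lasts 17 h at 37 C; beta-lactamase activity is then read by FRET substrate fluorescence after 2 h at room temperature.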

Assay [12] deals with Bile acid receptor (Homo sapiens) (UniProt Q96RI1). In words: qHTS assay to identify small molecule antagonists of the farnesoid-X-receptor (FXR) signaling pathway (AID 743217; active means well fitted inhibition curve with a large enough effect in the signal ratio in the repeat runs, not every such curve was filed as active; the % refers to the signal ratio). The method in brief: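 Antagonist mode against 50 uM (final) chenodeoxycholic acid stimulation in FXR-bla HEK 293T cells, 16 h at 37 °C. Inhibition detected as reduced beta-lactamase activity via LiveBLAzer B/G FRET fluorescence after 2 h at room temperature.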
Bile acid receptor (Homo sapiens), sequence (Q96RI1 whole entry, looked up): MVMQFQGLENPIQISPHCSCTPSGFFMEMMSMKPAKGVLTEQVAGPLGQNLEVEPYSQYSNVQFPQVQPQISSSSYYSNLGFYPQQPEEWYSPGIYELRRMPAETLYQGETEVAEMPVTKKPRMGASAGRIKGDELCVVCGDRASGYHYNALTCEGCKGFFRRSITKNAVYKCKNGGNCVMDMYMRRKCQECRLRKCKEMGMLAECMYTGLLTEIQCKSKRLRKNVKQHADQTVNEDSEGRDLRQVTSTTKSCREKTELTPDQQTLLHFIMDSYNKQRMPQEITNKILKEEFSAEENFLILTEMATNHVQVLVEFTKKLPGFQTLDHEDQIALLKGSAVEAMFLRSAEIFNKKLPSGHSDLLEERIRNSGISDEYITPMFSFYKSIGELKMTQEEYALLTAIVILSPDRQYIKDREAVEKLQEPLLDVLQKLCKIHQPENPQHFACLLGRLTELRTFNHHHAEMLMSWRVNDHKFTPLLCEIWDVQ

Assay [13] has the same target. In words: qHTS assay to identify small molecule agonists of the farnesoid-X-receptor (FXR) signaling pathway (AID 743220; active means well fitted activation curve with a large enough effect in the signal ratio in the repeat runs, not every such curve was filed as active; the % refers to the signal ratio). The method in brief: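 Beta-lactamase reporter under UAS control in GeneBLAzer FXR HEK 293T cells (5000/well) measured with LiveBLAzer FRET substrate after 2 h at room temperature. Compound exposure lasted 16 h at 37C.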
Assay [14] is described as follows: qHTS assay to identify small molecule antagonists of the farnesoid-X-receptor (FXR) signaling pathway - cell viability counter screen (AID 743221; active means well fitted cell-killing curve with a large enough effect in the repeat runs, not every such curve was filed as active; further: nearly all actives have a fitted effect of over 50% in size; further: potency means the concentration at half of the fitted maximal effect). The method in brief: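 GeneBLAzer FXR-UAS-bla HEK 293T cells, compound plus chenodeoxycholic acid (50 uM final), 16 h at 37 C. CellTiter-Glo added to the same wells after the beta-lactamase read; luminescence read after 30 min at room temperature as viability.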

Assay [15] deals with Vitamin D3 receptor (Homo sapiens) (UniProt P11473). Kind of assay: qHTS assay to identify small molecule agonists of the vitamin D receptor (VDR) signaling pathway (AID 743222; calls by dose curve). The essentials:
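Quantitative HTS agonist-mode screen: compounds in DMSO were pin-transferred onto VDR-bla cells and incubated 16 h at 37C, 5% CO2. Reporter activity was detected with LiveBLAzer B/G FRET substrate after 2 h at room temperature.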

The target is the same in assay [16]. In words: qHTS assay to identify small molecule antagonists of the vitamin D receptor (VDR) signaling pathway (AID 743223; active means well fitted inhibition curve with a large enough effect in the signal ratio in the repeat runs, not every such curve was filed as active; the % refers to the signal ratio). The method in brief: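 VDR-bla cells were treated with compound plus 3 nM final 1alpha,25-dihydroxyvitamin D3 for 16 h at 37C. Beta-lactamase reporter read by B/G FRET substrate fluorescence after 2 h at room temperature. qHTS format.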

A short description of assay [17]: qHTS assay to identify small molecule antagonists of the vitamin D receptor (VDR) signaling pathway - cell viability counter screen (AID 743225). Further: nearly all actives have a fitted effect of over 50% in size. Further: potency means the concentration at half of the fitted maximal effect. The essentials:
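VDR-UAS-bla HEK 293T cells were plated and incubated 4 h at 37C, then dosed with compound plus 3 nM (final) 1-alpha,25-dihydroxyvitamin D3 for 16 h. After the 2 h beta-lactamase read, viability in the same wells was read as CellTiter-Glo luminescence after 30 min at room temperature.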

The nature of assay [18]: qHTS assay to identify small molecule agonists of the NFkB signaling pathway - cell viability counter screen (AID 1159515; calls by dose curve; further: nearly all actives have a fitted effect of over 55% in size; further: potency means the concentration at half of the fitted maximal effect). The essentials:
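Multiplexed viability readout: after the 5 hr compound exposure and 1.5 hr FRET substrate step, CellTiter-Glo reagent went into the same NFkB-bla ME-180 wells; ATP luminescence was measured after 30 min at room temperature.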

Assay [19] in a line: qHTS assay to identify small molecule antagonists of the peroxisome proliferator-activated receptor delta (PPARd) signaling pathway - cell viability counter screen (AID 743213). Further: nearly all actives have a fitted effect of over 50% in size. Further: potency means the concentration at half of the fitted maximal effect. The method in brief:
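PPARd-bla HEK293H cells (3000/well) got compound plus 300 nM L165041 agonist for 17 h at 37 C. Viability in the same wells came from CellTiter-Glo luminescence after 30 min at room temperature.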

Assay [20] is described as follows: qHTS assay to identify small molecule agonists of the farnesoid-X-receptor (FXR) signaling pathway - cell viability counter screen (AID 743218). Further: nearly all actives have a fitted effect of over 45% in size. Further: potency means the concentration at half of the fitted maximal effect. The method in brief: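 Cytotoxicity counter-screen run in parallel, same wells: FXR-UAS-bla HEK 293T cells dosed 16 h at 37 C, viability read by CellTiter-Glo luminescence after 30 min at room temperature.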

Several values for one entry are separate records, joined by “and”; a condition that tells them apart may be missing. Identical values can stand only once. Inconclusive results are not listed. More than one record can exist for a structure, and the calls need not agree. Activity calls are given as the source filed them. Unless noted, the call rests on the fitted dose curve; in most records, active means well fitted curve in the direction sought with a large enough effect in the repeat runs; inconclusive means weak or mixed curves; inactive means no such curve, though single readings can be large; an effect the other way counts as inactive or inconclusive.

Vitamin D3 receptor (Homo sapiens), sequence (P11473 whole entry, looked up): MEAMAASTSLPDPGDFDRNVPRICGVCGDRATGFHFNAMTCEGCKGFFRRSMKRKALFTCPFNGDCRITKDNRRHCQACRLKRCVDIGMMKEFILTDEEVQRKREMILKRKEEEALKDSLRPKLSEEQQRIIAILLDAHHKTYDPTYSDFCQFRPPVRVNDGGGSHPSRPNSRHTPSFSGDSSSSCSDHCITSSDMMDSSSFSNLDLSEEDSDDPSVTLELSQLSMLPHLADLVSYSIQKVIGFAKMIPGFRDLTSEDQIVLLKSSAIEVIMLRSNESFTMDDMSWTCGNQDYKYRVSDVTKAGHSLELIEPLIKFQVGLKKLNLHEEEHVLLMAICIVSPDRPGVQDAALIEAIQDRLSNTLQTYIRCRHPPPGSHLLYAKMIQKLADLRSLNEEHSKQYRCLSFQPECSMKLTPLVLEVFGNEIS

Consider `O=[N+]([O-])c1ccc(O)c([N+](=O)[O-])c1`, for which the Potency result in assay [1], in assay [2], in assay [5], in assay [6] and in assay [8] was “inactive” in each case. Besides, the compound was called inactive in assay [3], in assay [4] and in assay [9]. Moreover, the Potency in assay [7] is 17.3 µM (active) and 17.2 µM (active).

Consider `CCOP(=S)(OCC)O/N=C(\C#N)c1ccccc1`, for which the Potency result in [1], in assay [10], in assay [11], in assay [12], in assay [14] and in [2] was “inactive” in each case. Moreover, the Potency result in assay [17], in [18], in [5], in assay [6], in assay [7] and in assay [8] was “inactive” throughout. The result in [13], in assay [15], in [16], in assay [3] and in assay [4] was inactive.

On to `C=CC(=O)OCCO`, for which the Potency entry in [1], in assay [10], in assay [19], in assay [11], in assay [14] and in [2] was “inactive” each time. In addition, the Potency result in [17], in assay [5], in [6], in assay [7] and in assay [8] was “inactive” each time. Moreover, the outcome in assay [15], in [16], in assay [3], in assay [4] and in assay [9] was inactive.

Consider `CC(C)Oc1cc(-n2nc(C(C)(C)C)oc2=O)c(Cl)cc1Cl`, for which the Potency in assay [1] is 15.5 µM (active); in [19] it was “inactive and 27.5 µM (active)”; in assay [20] it was “inactive and 38.9 µM (active)”; in assay [14], “inactive and 49 µM (active)”; in assay [2], 12.3 µM (active); in assay [17] it was 13.8 µM (active). In addition, the Potency result in assay [11], in [18], in assay [5], in [6] and in assay [8] was “inactive” throughout. For the same compound, the call in assay [13], in assay [15], in assay [16], in assay [3], in assay [4] and in [9] was inactive.

On to `O=C(Nc1ccc(Br)cc1)c1cc(Br)cc(Br)c1O`, for which the Potency in [1] is 6.14 µM (active) and 2.45 µM (active) and 8.41 µM (active); in [19], 1.55 µM (active); in assay [11], 6.89 µM (active); in assay [20], 3.45 µM (active) and 1.55 µM (active) and 7.5 µM (active); in assay [14], 9.74 µM (active) and 2.45 µM (active) and 13.3 µM (active); in assay [2] it was 1.73 µM (active) and 2.19 µM (active) and 8.41 µM (active). Moreover, the Potency in assay [17] was 1.95 µM (active); in assay [18] it was 13.8 µM (active) and 49 µM (active); in assay [5], 8.68 µM (active) and 1.95 µM (active) and 5.35 µM (active); in assay [6], 27.2 µM (active) and 17.2 µM (active); in assay [7], 13.6 µM (active) and 10.9 µM (active). For the same compound, the Potency entry in assay [10] and in assay [8] was “inactive” throughout. The compound was called inactive in [15], in assay [16], in [3] and in [9].

With `CCC(CC)Nc1c([N+](=O)[O-])cc(C)c(C)c1[N+](=O)[O-]`, the Potency entry in [1], in [10], in [19], in [11], in assay [12] and in assay [14] was “inactive” in each case. Moreover, the Potency result in [2], in assay [17], in assay [18], in [5], in [6] and in assay [7] was “inactive” in each case. Besides, the Potency result in assay [8] was “inactive”. Also, the result in assay [13], in [15], in assay [16] and in [3] was inactive.

For the origin of these results see PubChem BioAssay (Tox21).
